# Vc quorum ag = inducers of Vibrio cholerae quorum light production without autoinducers, primary screen, BH1578 luxS cqsA deficient, single point; V. cholerae BH1578 lux reporter, luminescence, 6 h; activation, % at 18.7 µM; AID 588436, 2011; hit rate 0.16% among 350,000; in the data active = activation mostly above about 9.7%, no sharp cut-off
# CCHF vOTU inh = CCHFV vOTU protease inhibitors, primary screen, biochemical, Pep-AMC substrate, fluorescence; AID 651958, 2012; hit rate 0.55% among 370,000; Crimean-Congo hemorrhagic fever virus L polyprotein viral ovarian tumor (vOTU) protease …; inhibition, % at 11.5 µM; in the data active = inhibition above about 30%; also: 0% = vehicle wells with enzyme and 100% = no enzyme wells
# Mtb FBA inh = Mtb FBA enzyme inhibitors, primary screen, biochemical, fluorescence, strain H37Rv. hit rate 2.3% among 360,000. purified M. tuberculosis FBA, fluorescence read-out. inhibition, % at 1 µM. Fructose-bisphosphate aldolase (Mycobacterium tuberculosis (strain ATCC 25618 / H37Rv)), …. AID 588726, 2011;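 also: 0% = vehicle and 100% = reference inhibitor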
# Target sequence (P9WQA3 whole entry, looked up): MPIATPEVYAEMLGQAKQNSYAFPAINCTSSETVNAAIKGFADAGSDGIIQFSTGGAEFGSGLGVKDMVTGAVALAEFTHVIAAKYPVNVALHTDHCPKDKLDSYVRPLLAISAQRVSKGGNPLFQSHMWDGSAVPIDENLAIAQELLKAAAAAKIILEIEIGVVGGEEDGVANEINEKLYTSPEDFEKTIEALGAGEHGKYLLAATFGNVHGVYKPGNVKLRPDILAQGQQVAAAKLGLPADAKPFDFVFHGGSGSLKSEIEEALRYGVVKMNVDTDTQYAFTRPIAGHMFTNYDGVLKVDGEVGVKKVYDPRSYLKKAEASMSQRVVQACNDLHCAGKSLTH
# GDH-TPI counter-1 = GDH-TPI coupling enzyme inhibitors, primary screen, artefact control for M. tuberculosis FBA inhibitor project, biochemical, absorbance, full deck; GDH-TPI coupled enzyme counterscreen, NADH absorbance; inhibition, % at 4.8 µM; hit rate 1.2% among 360,000; in the data active = inhibition above about 30%;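 also: 0% = DMSO wells and 100% = wells lacking the enzyme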
# Mtb FBA confirm = M. tuberculosis aldolase blockers, biochemical, fluorescence, strain H37Rv, confirmation; hit rate 78% among 5,600; inhibition, % at 1 µM; purified M. tuberculosis FBA, fluorescence read-out; AID 651616, 2012; shares compounds with Mtb FBA inh;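 also: 0% = vehicle wells and 100% = reference inhibitor wells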
# GDH-TPI counter-2 = GDH-TPI coupling enzyme inhibitors, artefact control for M. tuberculosis FBA inhibitor project, biochemical, fluorescence, high throughput; shares compounds with Mtb FBA inh; GDH-TPI coupled enzyme counterscreen; inhibition, % at 1 µM; hit rate 81% among 5,600; in the data active = inhibition above about 10%
# GDH-TPI DR = GDH-TPI coupling enzyme inhibitors, dose response, artefact control for M. tuberculosis FBA inhibitor project, biochemical, fluorescence, IC50; AID 652145, 2013; shares compounds with Mtb FBA inh; hit rate 79% among 170; IC50, µM; GDH-TPI coupled enzyme assay, artifact counterscreen; call rule not given here
# An asterisk follows results filed as active; i = inactive; nt = not tested or not shown; + = active, no number; ! = a repeat was not active. Only some compounds are listed: those with a hit (about 3.9% of all), similar ones and a draw of the others. Rule as the data show it, unless noted: active = inhibition above about 27%; inactive = the rest.
SMILES,Vc quorum ag,CCHF vOTU inh,Mtb FBA inh,GDH-TPI counter-1,Mtb FBA confirm,GDH-TPI counter-2,others
CCOC(=O)/C=C/[C@H]1CCc2cccc(Cl)c2O1,i,17,67*,-4,9,7,
Cc1c(NS(=O)(=O)c2cccs2)c(=O)n(-c2ccccc2)n1C,-3,-5,1,7,nt,nt,
Cc1ccc(F)c([C@H]2[C@H]3C=CC[C@@H](C)[C@@H]3C(=O)N2Cc2ccccc2)c1,-4,7,2,5,nt,nt,
OCc1ccc2c(c1)c(-c1ccc3c(c1)OCCO3)c(-c1ccccc1)n2-c1ccccc1,-1,-1,62*,-2,10,3,GDH-TPI DR=1.4*
COc1cc(/C=N/NC(=O)C(N)=O)cc(OC)c1O,0,15,51*,14,+,+,
CC1=CC=CC2=NC(=O)CC(C)(C(=O)N(CC(=O)NC3CCCC3)Cc3ccc(Cl)cc3)N12 (stereo not drawn),-16,-64,106*,16,+,+,
CCCOc1ccc(/C(O)=C2/C(=O)C(=O)N(CCOC)C2c2cccnc2)cc1 (stereo not drawn),nt,5,nt,nt,nt,nt,
CCCc1cc(=O)oc2cc(C)cc(OCC(=O)Nc3cccnc3)c12,-3,18,82*,11,7,0,
CCc1c(C)c(C#N)c2[nH]c3ccccc3n2c1=S,-1,-9,30*,11,64*,60*,
COc1ccc(NS(=O)(=O)c2ccc(C)cc2)c([N+](=O)[O-])c1,i,12,2,2,nt,nt,
CCN1CCN(CC(=O)N2N=C(c3cccs3)CC2c2ccc(C)cc2)C(=O)C1=O (stereo not drawn),i,-5,4,13,nt,nt,
Cc1cc(OCC(=O)NC2CC(C)(C)NC(C)(C)C2)c2c(C)cc(=O)oc2c1,0,-31,94*,3,132*,114*,
COc1ccc2oc(=O)c(C(=O)NCC3CCCO3)cc2c1 (stereo not drawn),i,-67,64*,15,79*,59*,
CCOC(=O)c1ccc2ncc(C(=O)OCC)c(NCc3ccco3)c2c1,i,-41,62*,18,8,1,
COC(=O)c1cc(-c2c(-c3ccc4c(c3)OCO4)noc2-c2ccsc2)cc([N+](=O)[O-])c1,i,11,5,10,nt,nt,
COc1ccc(N=CC=C2OC(C)(C)C(C)(C)O2)cc1OC,-1,-9,5,17,nt,nt,
CCc1ccc2[nH]c(=O)c(C(c3nnnn3Cc3ccccc3)N3CCOCC3)cc2c1 (stereo not drawn),i,4,2,16,nt,nt,
COc1ccc2nc(NC(=O)c3cccc(-c4cc5ccccc5oc4=O)c3)sc2c1,0,4,4,2,nt,nt,
O=C1NC[C@H](Cc2ccccc2)N(C[C@@H]2CCCN2C[C@H](Cc2ccccc2)N2C[C@H](Cc3ccc(O)cc3)N(CCc3ccccc3)C(=O)C2=O)C1=O,nt,7,nt,nt,nt,nt,
Cn1c(=O)c2cc(NC(=O)NCc3ccc(Cl)cc3Cl)ccc2n1Cc1ccccc1,0,-36,48*,8,152*,117*,
CCN1CCSc2ccc(C(=O)NCc3ccc(OC(C)C)cc3)cc21,0,-40,42*,15,81*,56*,
N#Cc1cc2c([nH]c1=S)CCCC2,0,-9,2,2,nt,nt,
O=C(NCc1cccnc1)c1cc(-c2ccco2)on1,i,nt,12,0,nt,nt,
NN(CCO)C(=S)Nc1ccc(Cl)cc1,0,6,4,-2,nt,nt,
Cc1cc(=O)[nH]c2nc3ccccc3n12,i,-14,47*,16,76*,60*,
COC(=O)c1ccc(C(=O)OC)c(NC(=S)N2CCC(C(N)=O)CC2)c1,0,-37,18,2,nt,nt,
O=C1C(=O)N(Cc2cccnc2)C(c2cccc([N+](=O)[O-])c2)/C1=C(\O)c1ccc2c(c1)OCCO2 (stereo not drawn),2,5,-3,20,nt,nt,
Cc1csc(CNc2ncnc3ccc(-c4cccc(Cl)c4)cc23)c1,i,-1,7,11,nt,nt,
Cc1c(C)c2c(OCC(=O)N3CCC(C(=O)NCC(C)C)CC3)cc3c(c2oc1=O)CCC(C)(C)O3,9,nt,51*,8,-4,0,
